# The source holds several records for some structures; these can differ, active in one and inactive in another. Calls of active or inactive are those of the source. Rule for the calls: active = hit-call score of the fitted dose curve at least 0.9, where 1 is the maximum; inactive = score below 0.9.
# Experiment: BSK_BE3C_SRB: Viability Assessment in the BioMAP Diversity Plus: BE3C Assay (AID 2283028);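 for AC50: fitted both ways so AC50 may mark signal gain or loss versus DMSO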
# Conditions: primary human bronchial epithelial cells
# Procedure: BSK_BE3C is a cell-based, multiplexed-readout assay that uses bronchial epithelial cell, a human lung primary cell, with measurements taken at 24 hours after chemical dosing in a 96-well plate.BSK_BE3C_SRB is an assay component measured in the BSK_BE3C assay. It measures 0.1% sulforhodamine related to cell death using Sulforhodamine staining technology.Data from the assay component BSK_BE3C_SRB was analyzed into 1 assay endpoint. This assay endpoint, BSK_BE3C_SRB, was analyzed with bidirectional fitting relative to DMSO as the negative control and baseline of activity. Using a type of viability reporter, gain or loss-of-signal activity can be used to understand changes in the signaling. Furthermore, this assay endpoint can be referred to as a primary readout, because this assay has produced multiple assay endpoints where this one serves a signaling function. To generalize the intended target to other relatable targets, this assay endpoint is annotated to the cell morphology intended target family, where the subfamily is cell conformation.
# The levels of cell surface (or secreted, indicated by the prefix "s") biomarker endpoints were measured by ELISA. Overt cytotoxicity to cells in confluent adherent cultures (all systems other than the BT system) was assessed by measuring total protein levels using sulforhodamine B (SRB) staining in parallel cultures at the time of biomarker measurements, indicated as SRB endpoints. For proliferation assays for adherent cell types, individual cell types are cultured at sub-confluence and relative cell numbers quantified by SRB staining at time points optimized for each system (48 h: 3C and CASM3C systems; 72 h: BT and HDF3CGF systems; 96 h: SAg system). SRB was performed by staining cells with 0.1% SRB after fixation with 10% TCA and reading wells at 560 nm.Viability and proliferation of PBMC (T cells) was quantified by Alamar Blue reduction for the SAg and BT systems. For PBMC viability (referred to as PBMC Cytotoxicity within the assay endpoint names), cells were plated (75,000/well in a 96-well plate) and then chemical samples added for 1 h before addition of activators, SEB and TSST-1 (20 ng/mL final concentration each). Cells were incubated for 90 h. Then, Alamar Blue (20 uL/well) (Invitrogen, Cat DAL1100) was added for 6 h, and the plates were read with a fluorescence microplate reader at 546/580 nm (excitation/emission). For PBMC proliferation, cells were plated and activated as above but incubated for only 16 h prior to addition of Alamar Blue. Plates were read after 6 h.
SMILES,outcome,AC50
O=Nc1ccc(O)cc1,inactive,
c1ccc2c(c1)ccc1cc3c(ccc4ccccc43)cc12,inactive,
CC(C)(c1cc(Br)c(OCCO)c(Br)c1)c1cc(Br)c(OCCO)c(Br)c1,inactive,
O=C1CCCN1CCO,inactive,
Nc1ccc(N)c(Cl)c1,inactive,
C#CC1(O)CC[C@H]2[C@@H]3CCC4=CCCC[C@@H]4[C@H]3CC[C@@]21C (stereo partly specified),,29.9 µM (active)
CC1OC1C1CCC2(C)OC2C1 (stereo unspecified),inactive,
CCCCC/C=C\C/C=C\CCCCCCCC(=O)OC,inactive,
C=CC(=O)OCC(Br)CBr (stereo unspecified),inactive,
N#[N+]c1ccc2c(S(=O)(=O)[O-])cccc2c1O,inactive,
C=CC=CC=CCCCCC,inactive,
c1ccc(-c2ccccn2)nc1,inactive,
CCCCC(CC)COCC1CO1 (stereo unspecified),inactive,
CCOc1nc(F)cc2nc(S(=O)(=O)Nc3c(Cl)cccc3C(=O)OC)nn12,inactive,
CCCCC(CC)COC(=O)c1ccccc1O (stereo unspecified),inactive,
CCO[Si](CCCN=C=O)(OCC)OCC,inactive,
CC(C)C(=O)C(C)C,inactive,
C=CCOc1c(Br)cc(Br)cc1Br,,31.4 µM (active)

SMILES,outcome,AC50
CN1C(=O)N(C)C(O)C1O (stereo unspecified),inactive,
CCO[Si](C)(OCC)OCC,inactive,
O=C(Nc1ccccc1SSc1ccccc1NC(=O)c1ccccc1)c1ccccc1,inactive,
CCOC(=O)c1ccccc1C(=C1C=C(Br)C(=O)C(Br)=C1)c1cc(Br)c(O)c(Br)c1,inactive,12.5 µM (active)
O=C(Cl)c1cc(C(=O)Cl)cc(C(=O)Cl)c1,,29.1 µM (active)
C=CCOCC(O)CCl (stereo unspecified),inactive,
S=C(NC1CCCCC1)NC1CCCCC1,inactive,
O=C(c1ccc(O)cc1)c1ccc(O)cc1O,inactive,
CCCCCCCCCCCCCCCC[N+](C)(C)CC,,5.12 µM (active)
C/C=C\C/C=C/CCCCCCCCOC(C)=O,inactive,
O=c1c2ccccc2oc2ccccc12,inactive,
CO[Si](OC)(OC)c1ccccc1,inactive,
C=C[Si](OC(C)=O)(OC(C)=O)OC(C)=O,inactive,
CCCCCCCCc1ccc(Nc2ccc(CCCCCCCC)cc2)cc1,inactive,
CCCCNc1ccc(NCCCC)c2c1C(=O)c1ccccc1C2=O,inactive,
c1ccc2c(c1)ccc1ncccc12,inactive,
COc1ccc2nc(N)sc2c1,inactive,

# Source: PubChem BioAssay (EPA / NIEHS)
